Compound activity deposited in PubChem by several laboratories.
This is a sample that favours compounds with a hit; in the whole collection about 3.8% have one here.
ADAM17 inh = inhibitors of human ADAM17; P78536; recombinant ADAM17, EDANS/DABCYL FRET peptide cleavage; inhibition, % at 6.95 µM; 370,000 compounds, 0.83% hits;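 active = inhibition above the mean of compounds lying between control limits plus 3 SD, set per campaign, cut at about 8.5% in these data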;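 also: 0% = DMSO-only wells as the low control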
Target sequence (P78536 215-824 limits assumed): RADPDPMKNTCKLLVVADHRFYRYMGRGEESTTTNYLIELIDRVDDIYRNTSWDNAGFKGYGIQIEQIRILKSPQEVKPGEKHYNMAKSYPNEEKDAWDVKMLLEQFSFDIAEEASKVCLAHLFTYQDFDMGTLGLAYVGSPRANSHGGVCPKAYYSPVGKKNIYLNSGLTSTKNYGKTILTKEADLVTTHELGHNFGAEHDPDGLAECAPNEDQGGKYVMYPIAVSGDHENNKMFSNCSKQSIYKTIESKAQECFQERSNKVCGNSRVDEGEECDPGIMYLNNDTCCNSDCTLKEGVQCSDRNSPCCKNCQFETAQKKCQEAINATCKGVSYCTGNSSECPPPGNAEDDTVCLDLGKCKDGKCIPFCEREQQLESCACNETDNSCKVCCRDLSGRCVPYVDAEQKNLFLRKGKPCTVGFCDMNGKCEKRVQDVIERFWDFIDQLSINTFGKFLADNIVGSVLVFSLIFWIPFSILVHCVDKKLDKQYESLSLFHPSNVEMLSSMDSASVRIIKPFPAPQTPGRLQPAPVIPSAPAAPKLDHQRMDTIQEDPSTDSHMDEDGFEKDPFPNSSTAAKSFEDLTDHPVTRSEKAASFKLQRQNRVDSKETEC
rRNA inh HTS = selective bacterial rRNA inhibition in E. coli; E. coli WT GFP vs humanized-ribosome RFP mutants, fluorescence, 24 h; hits give low values; DMSO median 0, no signal -100; 350,000 compounds, 1.6% hits; GFP signal change (wild-type ribosome), % (no concentration beside the values); AID 720706;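 active = significant combined selectivity score with lowered wild-type GFP, culture density cut under 30%, mutant RFP and density less affected; inactive = any of these conditions unmet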
FGF22 binding = binders of recombinant human FGF22 by thermal shift; Q9HCT0; activity (Tm shift, normalised), % at 9.99 µM; 340,000 compounds, 1.5% hits; SYPRO orange fluorescence; percent of sucrose octasulfate shift, DMSO zero;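 active = mean Tm shift, scaled 0 neutral to 100 positive control, at about 1.3% or above, every replicate too, limit read from the data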
proKLK7 act = proKLK7 (human) activation, primary screen. P49862. purified proKLK7, EDANS-DABCYL substrate fluorescence; 100% is mature enzyme control, 0% vehicle. activation, % at 7 µM. 370,000 compounds, 0.9% hits. AID 652039;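 active = activation above the mean of all tested compounds plus 3 SD, computed per campaign excluding outliers beyond control limits, cut at about 13% in these data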
ADAM10 inh = ADAM10 inhibition, QFRET primary screen | recombinant ADAM10, EDANS/DABCYL FRET peptide cleavage, 3 h | inhibition, % at 7 µM | 370,000 compounds, 0.62% hits | AID 720582;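 active = inhibition above a per-campaign cutoff equal to the mean of compounds falling between control-based bounds plus 3 SD, cut at about 20% in these data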;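 also: 0% = DMSO wells while the 100% control is not disclosed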
ADAM10 confirm = human ADAM10 inhibition, confirmation; shares compounds with ADAM10 inh; ADAM10 QFRET peptide cleavage, EDANS fluorescence; inhibition, % at 6.95 µM; 2,100 compounds, 1% hits;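 active = inhibition above about 20% chosen separately for each screening run, limit read from the data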;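 also: 0% = DMSO wells and 100% = marimastat wells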
ADAM17 counter = counter-screen for ADAM10 exosite inhibitors: inhibitors of human ADAM17 | shares compounds with ADAM10 inh | inhibition, % at 6.95 µM | ADAM17 QFRET peptide cleavage, EDANS fluorescence | 2,100 compounds, 0.5% hits;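 active = mean triplicate inhibition above the solvent-only control wells' mean plus 3 SD, cut at about 12% in these data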;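 also: 0% = DMSO wells and 100% = marimastat wells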
* marks the source's active call; other numbers are inactive results; nt = not tested or not shown.

SMILES	ADAM17 inh	rRNA inh HTS	FGF22 binding	proKLK7 act	ADAM10 inh	ADAM10 confirm	ADAM17 counter
C[C@@H]1CN([C@H](C)CO)C(=O)c2cc(NC(=O)NC3CCCCC3)ccc2O[C@@H](C)CCCCO[C@@H]1CN(C)S(=O)(=O)c1cn(C)cn1	nt	1.0	-0.4	nt	nt	nt	nt
Nc1cccc(CCc2ccncc2)c1	0.2	5.2	-0.2	-0.4	21.1*	-0.1	0.2
CCOc1cc(CNn2cn[nH]c2=S)cc(Cl)c1OCc1ccccc1F	12.3*	-17.3	0.0	-1.4	24.5*	-0.3	0.3
CCOc1ccc2nc(SCC(=O)Nc3ccc4c(c3)OCCO4)[nH]c2c1	2.5	nt	nt	0.0	11.7	nt	nt
CCC(=O)Nc1ccc2c(c1)C(=O)N(C)C[C@@H](OC)[C@@H](C)CN(Cc1ccccn1)[C@H](C)CO2	nt	-0.3	-0.1	nt	nt	nt	nt
CCC(=O)Nc1ccc2c(c1)OC[C@@H](C)N(C(=O)Cc1ccccn1)C[C@H](C)[C@H](OC)CN(C)C2=O	nt	-0.2	nt	nt	nt	nt	nt
CN(C)c1ccc(NS(=O)(=O)c2ccc(-c3csnn3)cc2)cc1	1.2	1.2	-0.1	0.7	25.0*	-2.1	-0.3
CCOc1cc(C(=O)NCC(C)(C)CNC(=O)c2cc(OCC)c(OCC)c(OCC)c2)cc(OCC)c1OCC	7.9	7.1	-0.4	0.3	21.3*	-0.6	0.1
CC(=O)N(C)C[C@H]1Oc2cc(-c3cccc(F)c3)ccc2S(=O)(=O)N([C@@H](C)CO)C[C@@H]1C	nt	-8.9	0.0	nt	nt	nt	nt
O=C(NCCCn1ccnc1)Nc1ccc(Cl)cc1	-4.2	nt	nt	0.2	-3.6	nt	nt
CCOC(=O)C1=C(C)Nc2nnnn2C1c1ccccc1Cl (stereo unspecified)	-3.3	nt	nt	0.1	-2.4	nt	nt
O=C(Nc1ccccc1)c1ccccc1Oc1ccc(C(F)(F)F)cc1[N+](=O)[O-]	-5.2	-20.7	0.0	0.9	21.4*	4.3	0.6
CC1(C)SC(=S)N(/N=C/c2ccccc2)C1N(O)C(=O)Nc1ccc([N+](=O)[O-])cc1 (stereo unspecified)	6.2	nt	nt	0.2	22.2*	2.7	0.5
CC(C)(C)OC(=O)NCCCC[C@H](NC(=O)c1nc[nH]c1C(=O)NC(c1ccccc1)c1ccccc1)C(=O)OC(C)(C)C	8.2	16.3	0.5	1.5	22.0*	13.6	4.7
CC(O)(c1cccc(F)c1)c1nc(-c2csc3ccccc23)cs1 (stereo unspecified)	6.2	-62.0	-0.5	0.7	22.8*	7.6	3.0
O=C(Nc1ccccc1)Nc1ccc2c(c1)[C@@H]1C[C@@H](CC(=O)N3CCCCC3)O[C@@H](CO)[C@@H]1O2	nt	-2.6	-0.4	nt	nt	nt	nt
CCOC(=O)[C@]12CCCC=C1N(Cc1ccc(Cl)cc1Cl)C(=O)[C@H](CC(=O)NCCc1ccccc1OC)C2	4.4	21.1	0.8	-1.1	22.7*	5.7	2.3
Clc1cccc(CON/C=N/c2ncnc3sccc23)c1	6.4	nt	nt	-0.5	21.2*	2.2	0.7
N#C[C@@H]1[C@H](c2ccc(C3=CCCCC3)cc2)[C@H](CO)N1C(=O)NC1CCCCC1	nt	4.6	0.1	nt	nt	nt	nt
CNC(=S)N(CCc1c(C)[nH]c2ccc(F)cc12)Cc1ccco1	-2.7	-17.5	0.2	0.1	7.3	nt	nt
CSc1ccc(S(=O)(=O)Nc2ccc3c4c(cccc24)CC3)cc1	6.6	nt	nt	-0.1	19.9*	9.8	3.4
CCCNS(=O)(=O)c1ccc(CCC(=O)Nc2cc(Cl)ccc2Oc2ccccc2)cc1	6.6	nt	nt	0.0	20.9*	5.4	2.8
O=C(C[C@H]1C[C@@H]2c3cc(NC(=O)CC4CC4)ccc3O[C@@H]2[C@@H](CO)O1)NCc1ccccn1	nt	1.0	0.2	nt	nt	nt	nt
Cc1ccc(S(=O)(=O)Nc2ccc(NC(=O)Nc3ccc(F)cc3F)cc2)cc1	7.8	nt	nt	0.4	20.3*	4.1	1.1
COc1ccc(-n2c(Cc3cccn3C)nnc2SCC(=O)Nc2ccc(Cl)cc2)cc1	0.3	-12.2	-0.1	0.6	86.3*	-1.7	0.2
SMILES	ADAM17 inh	rRNA inh HTS	FGF22 binding	proKLK7 act	ADAM10 inh	ADAM10 confirm	ADAM17 counter
Cc1ccccc1-c1csc(C(C)(O)c2ccccc2)n1 (stereo unspecified)	4.0	-19.2	-0.4	-0.4	5.1	nt	nt
C[C@@H]1CN([C@@H](C)CO)C(=O)Cc2cc(NC(=O)CCN3CCOCC3)ccc2O[C@@H]1CN(C)C(=O)NC1CCCCC1	nt	2.2	nt	nt	nt	nt	nt
COc1ccc(Nc2nc(N)c([N+](=O)[O-])c(NC3CCCCC3)n2)cc1	5.8	-4.5	-0.3	1.0	30.8*	6.2	2.3
C[C@@H]1CN([C@@H](C)CO)C(=O)c2cc(C#Cc3ccncc3)cnc2O[C@H]1CN(C)C(=O)c1ccccc1F	nt	-0.5	0.3	nt	nt	nt	nt
C[C@@H]1CN([C@@H](C)CO)C(=O)c2cc(NC(=O)C3CCCCC3)ccc2O[C@@H](C)CCCCO[C@H]1CN(C)Cc1ccc(C(F)(F)F)cc1	nt	0.5	0.4	nt	nt	nt	nt
C[C@H]1CN(C)C(=O)c2cccc(NS(C)(=O)=O)c2O[C@@H]1CN(C)S(C)(=O)=O	nt	1.2	nt	nt	nt	nt	nt
Cc1cccc(-c2nn(-c3ccccc3)cc2C(=O)Nc2cccc(S(=O)(=O)NC3=NCCC3)c2)c1	3.2	-2.8	-0.3	0.6	11.9	nt	nt
CC(=O)N(/N=C1\Sc2ccccc2C1=O)c1ccc(C)cc1C	-0.6	nt	nt	-0.1	0.7	nt	nt
COCCCN(C(=O)c1cc2c(s1)CCCCC2)c1c(N)n(Cc2ccccc2)c(=O)[nH]c1=O	3.2	4.4	0.5	0.4	20.4*	-0.7	0.0
O=S(=O)(Nc1cccc(-c2ccc(N3CCCCCC3)nn2)c1)c1ccc(C(F)(F)F)cc1	7.5	-13.7	0.1	0.5	24.1*	5.6	2.6
COc1ccc2c3c(n(C)c2c1)[C@H](CO)N(C(=O)Nc1cccc(F)c1)CC31CCN(C)CC1	nt	6.5	nt	nt	nt	nt	nt
C=CCOc1ccccc1CNCCCN1CCOCC1	-1.2	nt	nt	0.3	-3.0	nt	nt
